Experimental data from the supplement of paper PMC12282887.
± gives the standard deviation of the averaged measurements.

Legend:
Assay in all cases: promoter activity interaction Z-score (Lux/OD deviation from empty-vector control); higher = stronger promoter induction by the compound
[1] = tested on: E. coli BW25113 acrABp lux reporter
How it was run: (§1)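 E. coli BW25113, as wild type or one of three single-gene deletion strains, carried low-copy luxCDABE promoter reporters and grew in 40 µl LB Lennox in 384-well plates at 37°C, with OD600 and luminescence read every 30 min for 12 h. Each compound was run at four 1:2 dilutions in biological duplicates, integration spanned 0–8 h for wild type and 1–9 h for deletion strains, and wells under 10% of the median growth value were dropped. The score is the Z-transformed residual of growth-normalised luminescence fitted against a control.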

[2] = tested on: E. coli BW25113 marRABp lux reporter
How it was run: as §1

[3] = tested on: E. coli BW25113 micFp lux reporter
How it was run: as §1

[4] = tested on: E. coli BW25113 ompFp lux reporter
How it was run: as §1

[5] = 19.7 µg/ml, genetic background: wild type
[6] = 19.7 µg/ml, genetic background: ΔmarA
[7] = 19.7 µg/ml, genetic background: Δrob
[8] = 19.7 µg/ml, genetic background: ΔsoxS
[9] = 39.3 µg/ml, genetic background: wild type
[10] = 39.3 µg/ml, genetic background: ΔmarA
[11] = 39.3 µg/ml, genetic background: Δrob
[12] = 39.3 µg/ml, genetic background: ΔsoxS
[13] = 78.6 µg/ml, genetic background: wild type
[14] = 78.6 µg/ml, genetic background: ΔmarA
[15] = 78.6 µg/ml, genetic background: Δrob
[16] = 78.6 µg/ml, genetic background: ΔsoxS
[17] = 157.2 µg/ml, genetic background: wild type
[18] = 157.2 µg/ml, genetic background: ΔmarA
[19] = 157.2 µg/ml, genetic background: Δrob
[20] = 157.2 µg/ml, genetic background: ΔsoxS

CC(=O)[C@H]1CC[C@H]2[C@@H]3CCC4=CC(=O)CC[C@]4(C)[C@H]3CC[C@]12C [Progesterone]
promoter activity interaction Z-score [1, 5]: -0.247 ± 0.13 | promoter activity interaction Z-score [1, 6]: -0.405 ± 0.19 | promoter activity interaction Z-score [1, 7]: -0.0328 ± 0.098 | promoter activity interaction Z-score [1, 8]: -0.282 ± 0.25 | promoter activity interaction Z-score [1, 9]: -0.262 ± 0.14 | promoter activity interaction Z-score [1, 10]: -0.838 ± 0.1 | promoter activity interaction Z-score [1, 11]: -0.217 ± 0.17 | promoter activity interaction Z-score [1, 12]: -0.38 ± 0.34 | promoter activity interaction Z-score [1, 13]: 0.00448 ± 0.24 | promoter activity interaction Z-score [1, 14]: -0.886 ± 0.13 | promoter activity interaction Z-score [1, 15]: -0.151 ± 0.044 | promoter activity interaction Z-score [1, 16]: -0.0393 ± 0.056 | promoter activity interaction Z-score [1, 17]: -0.214 ± 0.34 | promoter activity interaction Z-score [1, 18]: 0.269 ± 0.11 | promoter activity interaction Z-score [1, 19]: 0.191 ± 0.14 | promoter activity interaction Z-score [1, 20]: -0.315 ± 1 | promoter activity interaction Z-score [2, 5]: -0.0683 ± 0.075 | promoter activity interaction Z-score [2, 6]: 0.0187 ± 0.17 | promoter activity interaction Z-score [2, 7]: -0.191 ± 0.093 | promoter activity interaction Z-score [2, 8]: 0.0521 ± 0.092 | promoter activity interaction Z-score [2, 9]: -0.275 ± 0.28 | promoter activity interaction Z-score [2, 10]: -0.0815 ± 0.0053 | promoter activity interaction Z-score [2, 11]: -0.249 ± 0.035 | promoter activity interaction Z-score [2, 12]: -0.155 ± 0.11 | promoter activity interaction Z-score [2, 13]: -0.102 ± 0.22 | promoter activity interaction Z-score [2, 14]: -0.0516 ± 0.038 | promoter activity interaction Z-score [2, 15]: -0.252 ± 0.24 | promoter activity interaction Z-score [2, 16]: -0.3 ± 0.093 | promoter activity interaction Z-score [2, 17]: -0.0485 ± 0.46 | promoter activity interaction Z-score [2, 18]: 0.0739 ± 0.13 | promoter activity interaction Z-score [2, 19]: -0.505 ± 0.15 | promoter activity interaction Z-score [2, 20]: -0.178 ± 0.15 | promoter activity interaction Z-score [3, 5]: -0.103 ± 0.25 | promoter activity interaction Z-score [3, 6]: 0.119 ± 0.028 | promoter activity interaction Z-score [3, 7]: 0.0776 ± 0.12 | promoter activity interaction Z-score [3, 8]: 0.434 ± 0.5 | promoter activity interaction Z-score [3, 9]: -0.0976 ± 0.35 | promoter activity interaction Z-score [3, 10]: 0.123 ± 0.056 | promoter activity interaction Z-score [3, 11]: 0.0868 ± 0.01 | promoter activity interaction Z-score [3, 12]: 0.176 ± 0.29 | promoter activity interaction Z-score [3, 13]: -0.119 ± 0.33 | promoter activity interaction Z-score [3, 14]: 0.21 ± 0.0092 | promoter activity interaction Z-score [3, 15]: -0.0152 ± 0.13 | promoter activity interaction Z-score [3, 16]: 0.432 ± 0.42 | promoter activity interaction Z-score [3, 17]: -0.0937 ± 0.11 | promoter activity interaction Z-score [3, 18]: 0.211 ± 0.14 | promoter activity interaction Z-score [3, 19]: -0.0152 ± 0.04 | promoter activity interaction Z-score [3, 20]: 0.0431 ± 0.32 | promoter activity interaction Z-score [4, 5]: -0.534 ± 0.033 | promoter activity interaction Z-score [4, 6]: -0.169 ± 0.36 | promoter activity interaction Z-score [4, 7]: -0.0375 ± 0.16 | promoter activity interaction Z-score [4, 8]: -0.19 ± 0.42 | promoter activity interaction Z-score [4, 9]: -0.381 ± 0.1 | promoter activity interaction Z-score [4, 10]: -0.611 ± 0.036 | promoter activity interaction Z-score [4, 11]: 0.0341 ± 0.39 | promoter activity interaction Z-score [4, 12]: -0.905 ± 0.22 | promoter activity interaction Z-score [4, 13]: -0.604 ± 0.2 | promoter activity interaction Z-score [4, 14]: -0.705 ± 0.19 | promoter activity interaction Z-score [4, 15]: -0.397 ± 0.063 | promoter activity interaction Z-score [4, 16]: -0.681 ± 0.46
